Shown are actives, neighbours in structure and some others; about 2.4% of the full set was active somewhere.
D2 antagonist – D2 dopamine receptor (human) antagonism. HEK293 TREx D2 cells, calcium flux, dopamine EC80. actives 2% (n = 340,000). inhibition, % at 10 µM; in the data active = inhibition above about 30%; inactive = below that, where a call was filed
Target sequence (P14416 whole entry, looked up): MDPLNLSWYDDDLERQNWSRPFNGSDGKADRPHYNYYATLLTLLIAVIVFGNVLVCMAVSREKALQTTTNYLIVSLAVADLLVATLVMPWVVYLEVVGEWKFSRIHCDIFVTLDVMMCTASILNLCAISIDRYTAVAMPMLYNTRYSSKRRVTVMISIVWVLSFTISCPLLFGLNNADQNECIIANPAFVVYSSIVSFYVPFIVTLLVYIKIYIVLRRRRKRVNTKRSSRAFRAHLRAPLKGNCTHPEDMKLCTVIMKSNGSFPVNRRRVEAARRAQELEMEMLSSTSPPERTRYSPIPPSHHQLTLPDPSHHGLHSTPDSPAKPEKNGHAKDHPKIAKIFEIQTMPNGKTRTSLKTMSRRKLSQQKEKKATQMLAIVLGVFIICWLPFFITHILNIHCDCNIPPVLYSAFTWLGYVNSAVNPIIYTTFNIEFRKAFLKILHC
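Calcium mobilization kinetics were recorded at 1 s intervals in tetracycline-induced HEK293 T-REx D2 cells, first for 180 s after compound addition and then 180 s after EC80 dopamine.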
D2 PAM-1 – positive allosteric modulators of human D2 dopamine receptor; P14416; HEK293 T-REx D2, calcium flux, EC20 dopamine potentiation; potentiation, % at 10 µM; actives 0.34% (n = 340,000); AID 485347;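 active = potentiation over 3 SD above the plate norm, cut at about 30% in these data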
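Potentiation of an EC20 dopamine calcium response measured kinetically over 180 s, after a preceding 180 s compound-only read flagging agonists. Cells: inducible Hek293 Trex D2 line, 4000/well, cultured overnight at 30 C before dye loading.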
D2 PAM-2 – potentiates the human D2 dopamine receptor allosterically. P14416. DiscoveRx D2 beta-arrestin cells, luminescence, 90 min; 100% = 57 uM dopamine signal. potentiation, % (concentration not given with the values). actives 0.23% (n = 360,000); in the data active = potentiation above about 50%; inconclusive = mostly about 30% to 49%
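PathHunter beta-arrestin assay in DiscoveRx D2 cells. Compounds were added with an EC20 of dopamine (50 nM final) for 90 min at 37 deg C. Luminescence was read 1 h after detection reagent, with 57 uM dopamine as the EC100 control.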
D2 ag-1 – human D2 receptor agonism in beta-arrestin assay; AID 624465; actives 0.084% (n = 360,000); P14416; activation, % (concentration not given with the values); DiscoveRx PathHunter D2 beta-arrestin, luminescence, 90 min; 100% = 57 uM dopamine signal; in the data active = activation above about 40%; inconclusive = between about 15% and that limit
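DiscoveRx PathHunter D2 beta-arrestin cells (2,100/well) attached overnight, then compound-stimulated 90 min at 37 C in HBSS/10 mM HEPES/0.1% Tween-20 buffer; beta-galactosidase complementation read by luminescence after 1 h at ambient temperature. Dopamine 57 uM final (EC100) as control.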
D2 ag-2 – D2 dopamine receptor (human) agonism; HEK293 T-REx D2 cells, calcium flux agonist mode; activation, % at 2 µM; actives 0.53% (n = 340,000);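 active = activation over 3 SD above normal in the single-dose calcium agonist read, cut at about 30% in these data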
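Agonism scored from kinetic calcium signal (1 read/sec, 180 s) following compound pin transfer, after a 10 s baseline. Cells: HEK293 Trex line expressing inducible D2 receptor coupled to calcium, dye-loaded after overnight culture at 30 C.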
D3 ag – confirmation of human D3 dopamine receptor agonists, beta-arrestin. shares compounds with D2 ag-2. DiscoveRx D3 beta-arrestin cells, luminescence, 90 min. Potency, µM (titrated, usually from 76.9 µM), usual class: activators. actives 4% (n = 2,300). AID 720506; also: nearly all actives have a fitted effect of over 70% in size
D2 ag-3 – counter-screen for D3 agonists: human D2 dopamine receptor agonism; shares compounds with D2 ag-2; DiscoveRx PathHunter D2 beta-arrestin, luminescence, 90 min; response scale: percent relative to full dopamine signal; Potency, µM (highest dose often 76.9 µM), actives largely listed as activators; actives 5.9% (n = 2,300); AID 720507; also: nearly all actives have a fitted effect of over 70% in size
Of the large screens only hits and unclear results are named; the others gave an inactive call (follow-up assays come after a bar, where shown). Unless noted, calls follow the shape of the dose curve; as a rule, active = well fitted activation curve with a large enough effect; inconclusive = small, poorly fitted or top-dose-only effect; inactive = flat fitted curve, though single readings scatter.

CCCCOc1ccc(C(C)NC(=O)CN2C(=O)CSc3ccc(S(=O)(=O)N4CCOCC4)cc32)cc1 (stereo not given)	none (no result: D2 antagonist, D2 PAM-2, D2 ag-1)
O=c1[nH]c(CN(CCc2ccccc2)S(=O)(=O)c2ccc(Cl)cc2)nc2ccccc12	none | D3 ag inactive | D2 ag-3 inactive
OC(COC(c1ccc(Cl)cc1)c1ccc(Cl)cc1)CN1CCN(c2ccccn2)CC1 (stereo not given)	D2 ag-2 42 | D3 ag inactive | D2 ag-3 inactive
Cc1ccc(CSCC(=O)NCc2cccnc2)cc1	none
O=S(=O)(NCC(c1cccnc1)N1CCN(Cc2ccccc2)CC1)c1cc(F)ccc1F (stereo not given)	D2 antagonist 43, D2 ag-2 70 | D3 ag inactive | D2 ag-3 inactive
Nc1[nH]n2c(=O)c3c(nc2c1N=Nc1ccc(Cl)cc1)CCCC3	none
O=C(c1cccs1)N1CCN(Cc2cccc([N+](=O)[O-])c2)CC1	D2 antagonist 38, D2 ag-2 71 | D3 ag inactive | D2 ag-3 inconclusive
Cc1cc(NC(=O)CSc2nnc(-c3ccccc3F)n2C)no1	none
COc1ccc(CNCCNC(=O)c2ccco2)c(OC)c1OC	D2 ag-2 48 | D3 ag inactive | D2 ag-3 inactive
CCc1ccc(NC(=O)Cn2ccn(-c3ccc(C)c(C)c3)c(=O)c2=O)cc1	none (no result: D2 antagonist, D2 PAM-2, D2 ag-1)
COc1cccc(N2CCN(S(=O)(=O)c3cn(C)cn3)CC2)c1	none
Cc1ccc2oc(C(F)(F)C(F)F)cc(=O)c2c1	none
CC(C(=O)Nc1cccc([N+](=O)[O-])c1)N1CCN(C/C=C/c2ccccc2)CC1 (stereo not given)	D2 antagonist 47, D2 ag-2 72 | D3 ag inactive | D2 ag-3 inconclusive
O=c1cc(CO)[nH]nc1CO	none (no result: D2 antagonist, D2 PAM-1, D2 ag-2)
C=CCn1cc(C(=O)OCC)c(=O)c2ccc(F)cc21	none (no result: D2 antagonist, D2 PAM-1, D2 ag-2)
CCOC(=O)c1c(C)[nH]c(C(=O)Cn2nnc(-c3ccccc3Cl)n2)c1C	none
COc1ccc(Nc2oc(-c3ccc(COc4ccc(OC)cc4)o3)nc2C#N)cc1	none (no result: D2 antagonist, D2 PAM-2, D2 ag-1)
CN(Cc1cccc(F)c1)C(=O)c1cc(S(=O)(=O)N2CCOCC2)ccc1N1CCCC1	none | D3 ag inactive | D2 ag-3 inactive
CC(C)(C)c1ccc(O)c(N=Cc2cc(Br)ccc2O)c1	none
CCOC(=O)NC(=O)/C(C#N)=N\Nc1cccc(Cl)c1	D2 antagonist 38.1 | D3 ag inactive | D2 ag-3 inactive
CCOc1ccc(NC(=O)CC2C(=O)NCCN2C(=O)Nc2ccccc2)cc1 (stereo not given)	none | D3 ag inactive | D2 ag-3 inactive
COc1cc(/C=N/Nc2cc(C)nc(NS(=O)(=O)c3ccccc3)n2)ccc1O	none | D3 ag inactive | D2 ag-3 inactive
O=C(CN1CCN(C(=O)c2ccco2)CC1)Nc1cccc(S(=O)(=O)N2CCCC2)c1	none | D3 ag inactive | D2 ag-3 inactive
Cc1cccc(C(=O)NNC(=O)c2ccc(NS(=O)(=O)c3cccs3)cc2)c1C	none | D3 ag inactive | D2 ag-3 inactive
Cc1ccccc1CSCC1Nc2ccc(C(=O)NCCc3ccccc3)cc2NC1=O (stereo not given)	none (no result: D2 antagonist, D2 PAM-1, D2 ag-2)
Cc1ccc(-n2nnnc2SCC(=O)c2c(N)n(C3CC3)c(=O)[nH]c2=O)c(C)c1	none | D3 ag inactive | D2 ag-3 inactive
Cc1ccsc1CN1CCN(c2ccccn2)CC1	D2 antagonist 77, D2 PAM-2 inconclusive, D2 ag-1 50, D2 ag-2 79 | D3 ag inconclusive | D2 ag-3 2.5µM
Oc1ccc(C2CNCc3sccc32)cc1O (stereo not given)	D2 antagonist 96, D2 PAM-2 71, D2 ag-1 63, D2 ag-2 84 | D3 ag 3.5µM | D2 ag-3 2.8µM
O=C(Cn1c(=O)c2cccn2c2ccc(F)cc21)NCCCN1CCN(c2ccccc2F)CC1	D2 antagonist 82, D2 ag-1 inconclusive, D2 ag-2 79 | D3 ag inactive | D2 ag-3 inconclusive
Cc1cc(=O)n2nc(N3CCC(C(=O)NCc4ccco4)CC3)sc2n1	none
CC(=O)Nc1ccc(OCC(O)CN2CCN(c3ccc(Cl)cc3)CC2)cc1 (stereo not given)	D2 antagonist 40 | D3 ag inactive | D2 ag-3 inactive
CC(=O)NCCC(=O)Nc1cc(S(=O)(=O)N2CCCCC2)ccc1N1CCCCC1	none | D3 ag inactive | D2 ag-3 inactive
CCN(CC)c1ccc(CN(C(=O)c2cc(=O)c3ccccc3o2)C2CCS(=O)(=O)C2)cc1 (stereo not given)	none (no result: D2 antagonist, D2 PAM-2, D2 ag-1)
CC(=O)c1cccc(Nc2cc(C)nc3nc(Cc4ccccc4)nn23)c1	none (no result: D2 antagonist, D2 PAM-2, D2 ag-1)
COc1cccc(CNc2ncnc3ccc(-c4c(C)noc4C)cc23)c1	none (no result: D2 PAM-2, D2 ag-1) | D3 ag inactive | D2 ag-3 inactive
COc1ccc(NC(=O)CCN2CCN(c3ccc(F)cc3)CC2)cc1	D2 antagonist 77, D2 ag-2 65 | D3 ag inactive | D2 ag-3 inactive
N#Cc1c(/N=C/c2ccc(-c3ccc(C(=O)O)c(Cl)c3)o2)sc2c1CCCC2	D2 ag-1 inconclusive, D2 ag-2 45 | D3 ag 40µM | D2 ag-3 inconclusive
Nc1c(Cl)c(Cl)nc(C(=O)OCC(=O)NC2CCCCC2)c1Cl	D2 antagonist 57, D2 PAM-2 inconclusive, D2 ag-1 53, D2 ag-2 64 | D3 ag inactive | D2 ag-3 inconclusive
CC(=O)c1cccc(NC(=O)c2ccc3c(c2)N(Cc2ccc(C)cc2)CCS3)c1	none (no result: D2 antagonist, D2 PAM-2, D2 ag-1)
COc1ccc(/[N+]([O-])=C/c2ccco2)cc1	none | D3 ag inactive | D2 ag-3 inactive
COC(=O)C1CCN(CC(=O)Nc2ccc(C(=O)Nc3ccccc3OC)cc2)CC1	D2 ag-1 inconclusive, D2 ag-2 62 | D3 ag inactive | D2 ag-3 inconclusive
O=C(c1ccc(N2CCCC2=O)cc1)N1CCN(c2ccccc2F)CC1	D2 ag-2 55 | D3 ag inconclusive | D2 ag-3 inactive
Cn1c(=O)cc(SCC(=O)N2CCN(Cc3ccc4c(c3)OCO4)CC2)c2ccccc21	D2 antagonist 41, D2 ag-2 38 | D3 ag inactive | D2 ag-3 inactive
CCOC(=O)C1CCN(C(=O)c2c(C)nn(-c3ccc(F)cc3)c2-n2cccc2)CC1	none (no result: D2 antagonist, D2 PAM-2, D2 ag-1)
CSc1ccccc1NC(=O)C1C2CCC(C2)C1C(=O)O (stereo not given)	none | D3 ag inactive | D2 ag-3 inactive
Cn1c(=O)[nH]c(=O)c2c1nc(N1CCN(CCO)CC1)n2Cc1ccccc1Cl	D2 antagonist 30 | D3 ag inactive | D2 ag-3 inactive
Cc1ccc(NC(=O)Cn2c(=O)n(-c3ccc(CC(=O)NCC4CCCO4)cc3)c(=O)c3ccccc32)cc1 (stereo not given)	none (no result: D2 antagonist, D2 PAM-2, D2 ag-1)

Screening results: PubChem BioAssay, National Center for Advancing Translational Sciences (NCATS)
